LASV entry inh: qHTS for Inhibitors of binding or entry into cells for Lassa Virus; Lassa virus pseudotype entry inhibition, cell reporter; Potency, µM (highest dose often 37.9 µM), for the others: at the highest dose activity change, negative = inhibition, hits mostly inhibitors; actives 1.2% (n = 300,000); calls by dose curve; tested in HEK293 cells; note: potency is the fitted concentration of half-maximal effect; nearly all actives have a fitted effect of over 50% in size
HCMV antiviral: qHTS Assay for inhibitors of the human cytomegalovirus (HCMV); actives 4.5% (n = 410,000); HFF cells, HCMV-luciferase reporter, 72 h; hits give low values; AID 1259415, 2018; activity change, negative = inhibition, % at 57.5 µM; in the data active = activity change below about -60%; inconclusive = no clear call, values can overlap the other calls; inactive = above about -39%
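Screen run at 2 compound doses on HFFs infected with reporter HCMV, MOI 1 PFU/cell. Luciferase activity from cell lysates at 72 h post infection gave inhibition relative to buffer-only and Salinomycin wells.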
HCV inh: qHTS Assay for Inhibitors of Hepatitis C Virus (HCV) | Huh7.5.1 HCVcc-Cre infection, luciferase reporter, 44 h | Potency, µM (series often up to 41.8 µM), inactives show at the top dose activity change, negative = inhibition, actives largely listed as inhibitors | actives 3.4% (n = 340,000) | AID 651820, 2012; note: potency is the fitted concentration of half-maximal effect
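Reporter virus HCVcc-Cre (~0.5 moi) infects cells exposed to compound; seeding density 1,000 cells/well with 4 h settling beforehand. Luminescence, 15 sec read, taken 44 h post-infection following a 15 min RT substrate incubation.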
Pf growth 48h: Primary qHTS for delayed death inhibitors of the malarial parasite plastid, 48 hour incubation; P. falciparum luciferase growth in erythrocytes, 48 h; Potency, µM (highest dose often 28.7 µM), without a hit: top-dose activity change, negative = inhibition, actives largely listed as inhibitors; actives 5.9% (n = 310,000); AID 504832, 2011; note: potency is the fitted concentration of half-maximal effect
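Here the parasites carry a stable luciferase gene and grow inside erythrocytes in Albumax-based RPMI medium with compound for one erythrocytic cycle. Activity is scored as loss of luminescent signal.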
Marburg entry inh: qHTS for inhibitors of binding or entry into cells for Marburg Virus | Potency, µM (series often up to 37.8 µM), for inactives: at the highest dose activity change, negative = inhibition, hits mostly inhibitors | Marburg virus pseudotyped entry inhibition, cell reporter | actives 1.8% (n = 300,000); calls by dose curve; tested in HEK293 cells; note: potency is the fitted concentration of half-maximal effect
Pf growth 96h: Primary qHTS for delayed death inhibitors of the malarial parasite plastid, 96 hour incubation | P. falciparum luciferase reporter growth, 96 h | Potency, µM (highest dose often 28.7 µM), for inactives: top-dose activity change, negative = inhibition, most hits filed as inhibitors | actives 6.9% (n = 320,000); note: potency is the fitted concentration of half-maximal effect
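Two parasite generations (96 h, 37 C, 5% CO2) of compound exposure in infected erythrocytes (0.05% parasitemia, 2% hematocrit). Luciferase-reporter P. falciparum; decreased luminescence indicates inhibited growth, aimed at apicoplast-acting delayed death.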
Numbers without * were called inactive; u = inconclusive; x = no result shown; [ ] = dose if it differs, or a comment. Rows were chosen to be rich in hits. Some 14% of all compounds tested hit in one or more screens of this group. Unless noted, calls come from the whole dose curve; as a rule, active = well fitted inhibition curve with a large enough effect; inconclusive = small, poorly fitted or top-dose-only effect, or another doubt; inactive = no such curve, though single readings can be large or run the other way. % is set by controls: 0 for no effect and ±100 for the full control effect.

SMILES	LASV entry inh	HCMV antiviral	HCV inh	Pf growth 48h	Marburg entry inh	Pf growth 96h
Cc1ccc(N(CC(=O)Nc2cc(Cl)ccc2Oc2ccccc2)S(C)(=O)=O)cc1C	u	-9	u	x	u	8.3µM*
CCOc1ccc(Cn2nnc(C(=O)NCc3ccc(OC)cc3)c2N)cc1	-20%	-1	3%	10%	2%	0.93µM*
COc1cc(OC)c2ccc(=O)oc2c1C(CC(=O)N1CCOCC1)c1ccc2c(c1)OCO2 (stereo not drawn)	x	-27	-8%	-20%	x	u
CCN(CC)S(=O)(=O)c1ccc(OC)c(NC(=O)C(C)Oc2ccc3c(C)cc(=O)oc3c2)c1 (stereo not drawn)	u	-13	u	1.9µM*	u	9.3µM*
O=C(/C=C/c1ccccc1)NC(NC(=S)Nc1ccc(Cl)cc1)C(Cl)(Cl)Cl (stereo not drawn)	u	u	u	6.6µM*	4.6µM*	1%
Cc1ccc2nc(N3CCN(C(=O)C4COc5ccccc5O4)CC3)sc2c1 (stereo not drawn)	-19%[46.1 µM]	59	x	x	x	x
CCc1ccc(Oc2nc3c(C)cccn3c(=O)c2/C=C(\C#N)c2nc3ccccc3s2)cc1	2%[46.1 µM]	4	x	x	0%[46.1 µM]	x
COc1ccc(CCNC(=O)c2ccc3c(c2)N(Cc2ccc(Cl)cc2)CCS3)c(OC)c1	9%[46.1 µM]	-5	x	x	u	x
COCCNC(=O)C1CCCN(Cc2cccc(C#N)c2)CC1 (stereo not drawn)	x	-61*	x	x	x	x
COc1cc(C(=O)Oc2ccccc2/C=N/NC(=O)c2ccc(C)c(Cl)c2)cc(OC)c1OC	u	-104*	u	-14%	u	u
N/C(Cc1cccc2ccccc12)=N\OC(=O)Cc1cccs1	6%	101	34%	u	2%	36%
CCCCOCC(O)CN1CCN(C(C)=O)CC1 (stereo not drawn)	-17%	23	15%	23%	13%	8.3µM*
Cc1cc(C(=O)CSc2nnc(-c3ccccc3)n2Cc2ccc3c(c2)OCO3)c(C)n1C	14%	10	-6%	u	19%	u
Cc1ccc(-c2c[n+](Cc3ccc(Cl)cc3)c3n2CCC3)cc1	u	-79*	-12%	0.93µM*	-24%	0.29µM*
COc1cc(C2Oc3nc(SC)nnc3-c3ccccc3N2C(C)=O)cc(Cl)c1OC (stereo not drawn)	6%[46.1 µM]	4	x	x	-15%[46.1 µM]	x
CC(C)(C)OC(=O)N1CCC(c2c(C(=O)N3CCN(C(=O)c4ccco4)CC3)cnn2-c2ccc(F)cc2F)CC1	16%[46.1 µM]	-13	11%	9.3µM*	x	50%
COc1ccc2c(c1)c(C(O)CN1CCN(Cc3ccc4c(c3)OCO4)CC1)c(C)n2C (stereo not drawn)	u	-19	u	u	u	u
C[C@@H]([C@H](O)c1ccc(O)cc1)N1CCC(Cc2ccccc2)CC1	x	x	x	x	21µM*	x
COC(=O)[C@]12CCCCC=C1N(Cc1ccc3c(c1)OCO3)C(=O)[C@H](CC(=O)NCC1CCCCC1)C2	x	18	x	x	x	x
COc1ccc(OC)c(C(=O)c2coc3ccc(O)cc23)c1	u	20	-7%	16%	-25%	10µM*
CCn1cc(C(=O)NCc2ccccc2OC)c(=O)c2cc(S(=O)(=O)N3CCCCC3)ccc21	-36%[46.1 µM]	-77*	x	x	u	x
CSc1ccc(C2c3[nH]c4ccccc4c3CCN2C(=O)c2ccnn2C)cc1 (stereo not drawn)	u	-11	2%	u	u	u
OC1CCN(Cc2ccc(OCc3ccccc3)cc2)CC1	7%[46.1 µM]	39	-16%	127%	u	4.1µM*
Cc1ccc2nc(SCC(=O)Nc3cc(C(F)(F)F)ccc3N3CCOCC3)[nH]c2c1	u	-89*	u	x	u	u
c1ccc(CNc2nc3ccccc3[nH]2)cc1	u	88	9%	-23%	u	-4%
SMILES	LASV entry inh	HCMV antiviral	HCV inh	Pf growth 48h	Marburg entry inh	Pf growth 96h
COc1ccc(CNc2oc(COc3ccc(Cl)cc3)nc2C#N)cc1	7%	34	u	-20%	-23%	x
COc1ccc(OC)c2sc(N3CCc4ccccc4C3)nc12	-2%	-76*	u	u	-30%[46.1 µM]	-1%
Cc1sc2ncnc(N3CCC(C(=O)Nc4cc(Cl)ccc4Cl)CC3)c2c1C	-8%	-20	u	u	1%	u
CCOC(=O)c1c(CN2CCN(C)CC2)n(-c2ccccc2)c2cc(Br)c(O)cc12	x	-8	14µM*	u	x	u
CC(C)(C)NC(=O)C1(C)CCC(=O)N1CC(F)(F)F (stereo not drawn)	x	39	x	x	x	x
Cc1cc(C)nc(Nc2nc3ccccc3[nH]2)n1	u	192	40%	90%	u	10%
O=C1NC[C@H](CCCCN2CCN(CCC3CCCCC3)C(=O)C2=O)N(CCc2ccccc2)C1=O	x	-26	x	x	x	x
CC(C)(C)c1ccc(C(=O)N2CCN(S(=O)(=O)c3ccc(Br)s3)CC2)cc1	x	-29	u	6.6µM*	x	10µM*
COc1ccc(CNCCC(c2ccc(OC(C)C)cc2)C(C)C)cc1OC (stereo not drawn)	21µM*	-104*	8.9µM*	u	u	u
CCCS(=O)(=O)NC(=O)C1(C)CCN(C(=O)c2cc(C)oc2C)C1 (stereo not drawn)	x	3	x	x	x	x
CN(C)c1oc(-c2ccc(COc3ccccc3)o2)nc1C#N	-7%[46.1 µM]	1	x	x	13%[46.1 µM]	x
Cc1ccc(C2C3=C(CC(C)(C)CC3=O)N(CCN3CCOCC3)C3=C2C(=O)CC(C)(C)C3)cc1	15%	-20	-8%	12µM*	1%	u
CCOc1ccc(NC(=O)c2c(NC(=O)c3ccco3)sc3c2CCC(C(C)(C)C)C3)cc1 (stereo not drawn)	1%[46.1 µM]	-8	x	x	25%[46.1 µM]	x
CCN(c1ccccc1)S(=O)(=O)c1ccc(C(=O)Nc2cccc(C)n2)cc1	x	19	11µM*	9.3µM*	x	u
CCOC(=O)[C@H]1[C@H]2COc3ccc(OC)cc3[C@@H]2N2C(=O)CN(Cc3ccc(OC)cc3)C(=O)[C@@]12C	x	2	-9%	6.6µM*	x	u
CC(C)(C)NC(=O)COc1ccc2oc3c(c2c1)CCCC3	u	-4	-27%	u	-3%[46.1 µM]	u
CCOc1ccc(NC(=O)c2nnn(CC(=O)Nc3ccccc3OCC)c2N)cc1	1%	13	11µM*	10%	0%	187%
Cc1ccc(C)c(S(=O)(=O)Nc2cc(SCC(=O)O)c(O)c3ccccc23)c1	u	x	u	u	u	21%
CCN(CC)S(=O)(=O)c1ccc(C(=O)NCc2ccc(C)cc2)cc1	18µM*	-2	0%	-7%	-26%[46.1 µM]	u
C[C@H]1C[C@H]2[C@@H]3CCC4=CC(=O)C=C[C@]4(C)[C@@]3(F)[C@@H](O)C[C@]2(C)[C@@]1(O)C(=O)CO	x	50	-2%	-16%	x	u
Clc1cccc(-c2nn3c(-c4ccncc4)nnc3s2)c1	x	x	x	20%	1%	13µM*
Cc1ccc(CN2CCN(Cc3ccncc3)CC2CCO)o1 (stereo not drawn)	20%[46.1 µM]	-1	21%	10%	3%[46.1 µM]	u

Screening data from PubChem BioAssay.
